GPR151 activ: human GPR151 activation; Q8TDV0; PathHunter beta-arrestin GPR151 cells, luminescence; activation, % at 11.2 µM; 650,000 tested, 1% active; in the data active = activation above about 4.9%;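 also: 0% = median of compound wells and 100% = cells with positive control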
TEAD-YAP inh: TEAD-YAP interaction inhibition. 640,000 tested, 1.4% active. HEK-TIYL cells, TEAD-Gal4/YAP UAS-luciferase luminescence. inhibition, % at 9.12 µM; in the data active = inhibition above about 32%;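 also: 0% = median of test compound wells and 100% = reference inhibitor wells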
MITF primary: human MITF inhibition, primary screen; O75030; AlphaScreen MITF homodimerization, bead proximity signal; inhibition, % at 2.6 µM; 650,000 tested, 0.91% active; in the data active = inhibition above about 50%;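 also: 0% = vehicle wells with protein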
FBW7 activator: activators of human E3 ligase FBW7; Q969H0; AlphaScreen FBW7–phospho-cyclin E peptide binding, activator screen; normalized activity (activation), % at 26.1 µM; 650,000 tested, 0.13% active; AID 1259310; in the data active = normalized activity above about 1.9%;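 also: purified mutant Fbw7 with reduced substrate affinity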
GPR151 confirm: human GPR151 activation, confirmation screen; activation, % at 11.2 µM; GPR151 PathHunter beta-arrestin cells, luminescence, 90 min; % of EA-reagent control over plate median; 6,700 tested, under 10 active; shares compounds with GPR151 activ;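 active = mean percent activation across replicates above the confirmation screen cutoff of 4.91%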
GPR119 ag: activates human GPR119 in a GPR151 counter-screen. GPR119 PathHunter beta-arrestin cells, luminescence, 90 min; 0 = compound-well median, 100 = enzyme-acceptor control. shares compounds with GPR151 activ. AID 1508611. activation, % at 11.2 µM. 6,700 tested, 0.3% active;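 active = mean percent activation in the counterscreen above 29.09%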;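 also: counterscreen on off-target GPR119 to flag nonselective hits from the GPR151 activator screen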
Target sequence (Q8TDV5 whole entry, looked up): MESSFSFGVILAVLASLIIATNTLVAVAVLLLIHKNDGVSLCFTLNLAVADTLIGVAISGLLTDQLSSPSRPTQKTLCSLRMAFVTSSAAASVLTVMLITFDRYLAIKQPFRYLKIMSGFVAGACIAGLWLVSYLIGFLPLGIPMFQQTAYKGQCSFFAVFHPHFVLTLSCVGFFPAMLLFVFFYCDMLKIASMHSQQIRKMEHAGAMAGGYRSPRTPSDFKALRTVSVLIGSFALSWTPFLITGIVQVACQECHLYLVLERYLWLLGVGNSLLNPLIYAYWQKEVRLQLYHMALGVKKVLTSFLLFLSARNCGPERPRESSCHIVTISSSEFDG
Numbers without * were called inactive; · = not tested or not shown; ! = not active in a repeat. Most compounds without a hit are left out; they make up all but 3.5% or so of the library.

SMILES	GPR151 activ	TEAD-YAP inh	MITF primary	FBW7 activator	GPR151 confirm	GPR119 ag
O=C(Nc1ccc(F)cc1F)C1CCN(C(=O)c2ccc(Br)cc2)CC1	5.5*	5	8	0	0	-2
Cc1c(O)ccc(C(=O)CN2CCN(c3ccccc3F)CC2)c1O	5.0*	3	-1	0	1	1
CCOC(=O)C(C(=O)Nc1ccccc1OC)C1CCCCC1 (centres undefined)	5.1*	3	4	0	0	-4
CCS(=O)(=O)N1CCCC(C(=O)N2CCc3ccccc3C2)C1 (centres undefined)	0	4	5	0	·	·
COc1ccc(-c2cc(C(=O)N3C(C)CCCC3C)[nH]n2)cc1 (centres undefined)	-1	1	-10	0	·	·
Cc1ncc(CN2CCC(C(=O)Nc3ccc(-n4cccn4)cc3)CC2)s1	-1	-7	15	1	·	·
NC(Cc1cc(I)c(Oc2ccc(O)c(I)c2)c(I)c1)C(=O)O (centres undefined)	6.4*	10	2	0	0	1
CSc1ccc(CN2CCN(S(=O)(=O)c3ccc(F)cc3)CC2)cc1	-2	5	45	1	·	·
COc1ccccc1OCC(=O)NC1CCCCCC1	0	-53	-21	0	·	·
Cc1sc2nc(SCC(N)=O)[nH]c(=O)c2c1C	0	-6	-2	0	·	·
COc1ccc(CCNc2nc(Nc3ccnn3C)nc3c2ncn3CCN2CCCC2=O)cc1	0	11	0	0	·	·
O=C(Cn1c(-c2ccccn2)nc2ccccc21)Nc1nc2ccccc2s1	6.0*	1	-5	0	0	4
Cc1ccc(-n2c(SCC(=O)N3CCCC3)nc3c(sc(=S)n3-c3cc(C)ccc3F)c2=O)cc1	6.7*	7	6	0	1	0
N#C/C(=C\c1ccc(-c2cc([N+](=O)[O-])ccc2Cl)o1)C(N)=O	-1	-2	10	0	·	·
O=C(Nc1ccccc1)NC1c2ccccc2Oc2ccccc21	6.6*	-14	2	0	0	-2
CC(=O)Nc1ccc(S(=O)(=O)Nc2ccccc2C(C)C)cc1	5.9*	4	5	0	0	-14
CC(C)CC(=O)NS(=O)(=O)c1ccc(NC(=O)c2ccccc2Cl)cc1	5.1*	-9	2	0	1	-8
CC1CCCN(C(=O)Cn2nc(Cc3cccnc3)c3ccccc3c2=O)C1 (centres undefined)	0	3	3	0	·	·
CCc1ccccc1N(CC(=O)Nc1ccc(F)c(F)c1)S(C)(=O)=O	6.7*	-11	1	0	0	-9
S=C1NC2(CCCCC2)NN1c1ccccc1	6.6*	4	13	0	0	-10
CN(CC(=O)Nc1ccc(Cl)cc1)CC(=O)Nc1ccc(C(N)=O)cc1	5.4*	4	-6	0	0	-9
O=C(CN1C(=O)C2C3C=CC(C4CC34)C2C1=O)Nc1ccc(I)cc1 (centres undefined)	1	-3	-12	0	·	·
CC12C=CC(C)(O1)C1C(=O)N(c3ccc(-c4ccccc4)cc3)C(=O)C12 (centres undefined)	5.7*	-3	-13	0	-1	-15
Cc1nc2ncnn2c(Nc2ccccc2)c1C	0	-10	1	1	·	·
O/N=C/c1cn(-c2ccccc2)nc1-c1ccc(F)cc1	6.0*	-5	19	1	-1	-15
SMILES	GPR151 activ	TEAD-YAP inh	MITF primary	FBW7 activator	GPR151 confirm	GPR119 ag
O=C(CSCC(=O)N1CCCCC1)Nc1nc(-c2ccc(Cl)s2)cs1	6.1*	-24	1	0	0	7
CCC(C)NC(=O)Cn1nc(-c2ccccc2)ccc1=O (centres undefined)	8.5*	4	7	0	0	-1
OCc1ccc(-c2cnn3c(NCc4ccc(F)cc4)ccnc23)cc1	-1	-22	-15	0	·	·
O=C(NCc1cccs1)C1CCCN(c2nn3cc(-c4ccc(F)cc4)nc3s2)C1 (centres undefined)	1	2	-3	0	·	·
CSc1nc2ccc(NC(=O)c3ccccc3)cc2s1	-2	-65	-7	0	·	·
O=C(CSCc1ccccn1)Nc1ccc2ccccc2c1	7.5*	-40	-8	0	0	9
CC1(C)C(c2ccc(F)cc2)=[N+]([O-])C2(CCCCC2=O)N1O (centres undefined)	2	-7	8	1	·	·
C=CCOc1ccc(/C(O)=C2/C(=O)C(=O)N(CCN(CC)CC)C2c2ccc(C)cc2)c(C)c1 (centres undefined)	7.1*	5	-7	0	0	-3
Cc1cccc(C(C)C)c1NC(=O)CCS(=O)(=O)c1ccc2c(c1)SCC(=O)N2	5.5*	1	4	0	0	6
COc1ccccc1NCC(=O)N/N=C/c1cc(Br)ccc1O	9.8*	24	15	0	0	-18
O=C(c1ccc2c(c1)sc1nc(-c3ccc(F)cc3)cn12)N1CCCC1	-1	-49	-8	0	·	·
O=C(Cc1ccsc1)NCC1Cc2c(F)ccc(-c3ccncc3)c2O1 (centres undefined)	17*	24	3	0	0	2
C/C(Cl)=C/Cn1c(NCCc2ccccc2)nc2c1c(=O)n(C)c(=O)n2C	0	6	-1	0	·	·
COC(=O)c1ccc(NC(=O)CCC(=O)OCC(=O)c2ccc(Cl)c([N+](=O)[O-])c2)cc1	2	5	-9	0	·	·
CCOC(=O)C1CCCN(CCC(C)c2ccccc2)C1 (centres undefined)	8.1*	1	34	0	0	-5
CN(C(=O)Cc1ccccc1)N(C)C(=O)Cc1ccccc1	5.0*	-4	-3	0	0	9
Clc1ccccc1/C=N/Nc1cc(N2CCCC2)nc(N2CCCC2)n1	-1	-16	-14	0	·	·
Cc1ccc2c(c1)CN(C(=O)c1cnc3ccccn3c1=O)CC(C)O2 (centres undefined)	0	-3	6	0	·	·
O=C(CSc1nc2ccsc2c(=O)n1NC(=O)COc1ccccc1Br)NCC1CCCO1 (centres undefined)	0	-2	5	0	·	·
C=CCON1C(=O)CN(C(=O)Nc2ccccc2)C1c1ccccc1 (centres undefined)	-1	0	-9	0	·	·
CCc1ccc(CN2CCC(C(=O)NCc3ccco3)CC2)cc1	-1	9	48	1	·	·
COc1ccc(Cl)cc1NC(=O)CSc1nc(=O)n2ccccc2n1	5.7*	3	5	0	0	-15
CCOc1ccccc1C(=O)Nc1ccc(S(=O)(=O)NC(C)CC)cc1 (centres undefined)	13*	6	6	0	0	1
CCOc1c(OC)cccc1C1C(C(=O)OC)=CN(c2ccc(F)cc2)C=C1C(=O)OC	1	6	12	0	·	·
CCCCN(C)S(=O)(=O)c1cc2c(cc1C)N(C(C)=O)CCO2	6.2*	-2	-3	0	1	0
Nc1ccc(Oc2ccc(Cl)c3ccccc23)c(Cl)c1	11*	2	4	0	0	7

Assay outcomes as filed in PubChem BioAssay.
